Results reported in PubChem BioAssay.
Values joined by “and” are separate entries in the source; they are usually repeats but may differ in a detail not shown here. Equal entries are not always repeated. A number with no mark means an inactive call. Active and inactive are the calls of the source.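 Rule for the calls: active = mean inhibition over 43.08%, the solvent-only control mean plus 3 SD; inactive = the rest.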

What follows are compounds tested against Nuclear receptor coactivator 3 (Homo sapiens) (UniProt Q9Y6Q9) (assay: SRC3 coactivator transcriptional activity inhibitors, confirmation, cell-based, luminescence, quadruplicate (AID 588792;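 note: 0% = DMSO treated cells and 100% = gossypol at 36 µM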)). Conditions: HEK293 GAL4-SRC3 luciferase reporter, at 3.6 µM, active compounds read high.
Nuclear receptor coactivator 3 (Homo sapiens), sequence (Q9Y6Q9 whole entry, looked up, the tested form may be a part): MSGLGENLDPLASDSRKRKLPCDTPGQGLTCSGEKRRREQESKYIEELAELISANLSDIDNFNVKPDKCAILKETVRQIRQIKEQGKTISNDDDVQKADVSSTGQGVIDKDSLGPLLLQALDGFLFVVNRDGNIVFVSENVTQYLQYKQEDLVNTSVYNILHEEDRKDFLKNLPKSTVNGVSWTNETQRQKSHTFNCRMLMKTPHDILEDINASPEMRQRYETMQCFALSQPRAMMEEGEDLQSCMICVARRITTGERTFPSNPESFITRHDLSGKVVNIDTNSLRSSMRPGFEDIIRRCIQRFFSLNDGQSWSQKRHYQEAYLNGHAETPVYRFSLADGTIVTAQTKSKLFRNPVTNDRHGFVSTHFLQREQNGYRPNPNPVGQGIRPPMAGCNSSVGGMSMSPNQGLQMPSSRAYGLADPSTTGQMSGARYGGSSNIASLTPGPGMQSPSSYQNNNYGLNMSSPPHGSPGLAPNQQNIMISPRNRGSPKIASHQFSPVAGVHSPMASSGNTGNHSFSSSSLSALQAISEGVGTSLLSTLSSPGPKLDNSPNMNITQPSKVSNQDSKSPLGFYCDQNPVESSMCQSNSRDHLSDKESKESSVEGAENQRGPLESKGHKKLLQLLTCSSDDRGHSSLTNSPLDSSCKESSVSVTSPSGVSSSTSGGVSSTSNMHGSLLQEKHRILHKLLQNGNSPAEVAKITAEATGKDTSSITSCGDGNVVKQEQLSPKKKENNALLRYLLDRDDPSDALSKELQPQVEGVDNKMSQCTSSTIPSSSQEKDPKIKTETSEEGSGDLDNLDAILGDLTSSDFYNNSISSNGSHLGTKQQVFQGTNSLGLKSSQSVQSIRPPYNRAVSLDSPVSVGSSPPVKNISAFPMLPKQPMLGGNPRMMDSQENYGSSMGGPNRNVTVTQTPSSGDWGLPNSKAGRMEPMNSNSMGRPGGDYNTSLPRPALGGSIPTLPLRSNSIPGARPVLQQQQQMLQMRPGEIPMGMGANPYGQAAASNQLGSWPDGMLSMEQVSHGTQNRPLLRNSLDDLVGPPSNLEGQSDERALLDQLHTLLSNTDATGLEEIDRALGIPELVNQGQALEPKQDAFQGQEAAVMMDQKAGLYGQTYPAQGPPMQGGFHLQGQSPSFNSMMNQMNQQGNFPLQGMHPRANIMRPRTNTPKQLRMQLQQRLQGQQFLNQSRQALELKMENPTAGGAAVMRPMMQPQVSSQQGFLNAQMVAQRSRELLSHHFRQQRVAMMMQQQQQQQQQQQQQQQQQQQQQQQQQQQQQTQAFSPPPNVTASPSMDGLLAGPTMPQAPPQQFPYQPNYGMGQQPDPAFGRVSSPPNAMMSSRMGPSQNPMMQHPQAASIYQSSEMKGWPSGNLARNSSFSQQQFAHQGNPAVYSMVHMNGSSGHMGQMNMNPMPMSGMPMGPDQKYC
`C[C@H]1CCC/C=C/[C@@H]2C[C@H](O)C[C@H]2[C@@H](O)/C=C/C(=O)O1` was tested, and the inhibition was 64.3% (active).
In the case of `COC(=O)C1=C(c2ccc(-c3ccccc3)c(F)c2)C[C@@H]2CC[C@H]1N2C(=O)N1CCCCC1`, the inhibition is reported as 18.3%.
For `CC(C)c1oc(=O)cc2c1[C@@H](O)[C@H]1OC(=O)[C@@]3(C)C[C@@H](O)[C@@H](O)[C@@]2(C)C13` (stereo partly drawn), the inhibition was 79.4% (active).
`COC(=O)c1ccc(NC(=O)CSc2nc3ccc(N4C(=O)C5C6C=CC(C6)C5C4=O)cc3s2)cc1` (stereo not drawn) gave an inhibition of -22.8%.
In the case of `CC1CCC/C=C/C2CC(O)CC2C(O)/C=C/C(=O)O1` (stereo not drawn), the inhibition is reported as 64.7% (active).
`C1=NCCc2c1[nH]c1ccccc21` was tested, and the inhibition was 27.8%.
With `CC(=O)OC1C2(CC3N4C(=O)C5(CO)SSC4(CC31O)C(=O)N5C)OC(C)C(C)(C)C2=O` (stereo not drawn) the inhibition was 95.9% (active).
`COc1cc2nc(CN3CC=C(c4ccccc4)CC3)[nH]c(=O)c2cc1OC` was tested, and the inhibition was 37.9%.
`c1ccc(-c2[nH]c(-c3ccccc3)[n+](CC3CO3)c2-c2ccccc2)cc1` (stereo not drawn) showed an inhibition of 13.4%.
`C[C@H]1CCC/C=C/[C@@H]2C[C@H](O)C[C@H]2[C@H](O)/C=C/C(=O)O1` was tested, and the inhibition was 70% (active) and 66.5% (active).
With `COc1ccc(CN2Cc3cnnn3-c3ccccc3C2C#N)cc1` (stereo not drawn) the inhibition was 62.8% (active).
Compound `COC(=O)C[C@]1(C(=O)OC)CN(C#N)N(c2ccc(Cl)cc2)C12c1ccccc1-c1ccccc12` has an inhibition of 17.7%.
With `CCCOC(=O)c1ccc(-[n+]2c(-c3ccccc3)cc(-c3ccccc3)cc2-c2ccccc2)cc1` the inhibition was 44.1% (active).
